According to publication PMC4336329 (PLoS ONE, 2015):
In all, about 310,000 compounds went through this assay and about 14,000 (4.5%) showed an effect of 50% or more. Effects have a minus sign here. The list comes from a sample in which strong results are over-represented; it also holds similar structures and randomly drawn compounds.

These molecules were tested against human ether-à-go-go-related gene (hERG) potassium channel (human, UniProt Q12809) (assay: primary screen, population patch clamp on CHO cells stably expressing hERG; higher = less effect of the substance).
Sequence of human ether-à-go-go-related gene (hERG) potassium channel (Q12809 whole entry, looked up): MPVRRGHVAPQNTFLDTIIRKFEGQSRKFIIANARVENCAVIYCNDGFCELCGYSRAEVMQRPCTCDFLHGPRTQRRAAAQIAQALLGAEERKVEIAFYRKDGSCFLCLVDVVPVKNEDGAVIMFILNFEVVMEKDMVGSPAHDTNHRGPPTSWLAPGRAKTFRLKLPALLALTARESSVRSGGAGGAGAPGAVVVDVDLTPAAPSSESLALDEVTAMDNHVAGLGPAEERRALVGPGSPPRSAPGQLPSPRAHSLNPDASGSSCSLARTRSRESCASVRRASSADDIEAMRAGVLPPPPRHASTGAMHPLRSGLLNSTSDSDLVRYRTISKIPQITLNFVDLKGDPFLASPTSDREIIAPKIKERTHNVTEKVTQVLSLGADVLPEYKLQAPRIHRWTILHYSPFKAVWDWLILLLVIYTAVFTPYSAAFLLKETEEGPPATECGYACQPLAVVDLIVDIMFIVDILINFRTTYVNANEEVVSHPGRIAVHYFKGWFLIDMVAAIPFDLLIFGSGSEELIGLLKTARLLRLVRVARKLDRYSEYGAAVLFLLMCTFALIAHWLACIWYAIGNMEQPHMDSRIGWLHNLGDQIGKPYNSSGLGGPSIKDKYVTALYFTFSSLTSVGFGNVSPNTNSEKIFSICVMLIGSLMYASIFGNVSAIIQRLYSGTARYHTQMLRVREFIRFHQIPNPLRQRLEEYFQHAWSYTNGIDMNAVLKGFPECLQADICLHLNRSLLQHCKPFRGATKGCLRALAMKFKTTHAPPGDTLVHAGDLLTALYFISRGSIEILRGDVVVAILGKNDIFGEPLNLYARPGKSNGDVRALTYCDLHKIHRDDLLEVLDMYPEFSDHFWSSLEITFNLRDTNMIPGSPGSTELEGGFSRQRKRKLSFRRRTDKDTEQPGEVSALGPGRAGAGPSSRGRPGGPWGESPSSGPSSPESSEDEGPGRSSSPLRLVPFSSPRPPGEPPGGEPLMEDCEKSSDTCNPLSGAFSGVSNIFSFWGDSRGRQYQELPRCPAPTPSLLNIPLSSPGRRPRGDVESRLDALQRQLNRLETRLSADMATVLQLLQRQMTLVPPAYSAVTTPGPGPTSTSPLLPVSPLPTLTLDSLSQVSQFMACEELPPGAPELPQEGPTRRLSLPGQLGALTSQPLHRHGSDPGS
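Note: peak tail current of the secondary pulse compared with the same well before compound.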

SMILES	hERG current change (%, negative = inhibition) at 10uM [%]
Cl.O=C(COc1ccc(Br)cc1CNCCc1ccccc1)NCc1ccccc1	-61.1
O=C(CCc1nc2ccccc2s1)N1CCN(S(=O)(=O)c2cccs2)CC1	-66.7
Cc1ccc(NC(=S)NC(=O)/C=C/c2ccco2)c(O)c1	2.91
Nc1c(C(=O)NCC2CCCO2)c2nc3ccccc3nc2n1Cc1ccco1 (centres unmarked)	10.5
CCCc1cc(C(=O)N2CCCC(N3CCN(c4ccccc4C)CC3)C2)n(C)n1 (centres unmarked)	-35.8
O=C(NCc1nnc(SCC(=O)N2CCN(c3ccccc3)CC2)o1)c1ccc(F)cc1	-5.96
Cn1c(CC(=O)Nc2ccccc2)nnc1SCC(=O)NC1=NCCS1	12.7
CCCN1CCC(=O)N(CCOc2ccccc2)CC1	-6.3
CCOc1ccc(C(=O)NCC(=O)NCC(c2cccs2)N2CCOCC2)cc1 (centres unmarked)	4.69
COc1ccc(NC(=S)NC(NC(=O)CF)C(Cl)(Cl)Cl)cc1[N+](=O)[O-] (centres unmarked)	15
CNC(=S)NNC(=O)c1cc(C(C)(C)C)nn1Cc1ccc(F)cc1	14.6
Cc1ccc(OCC(=O)Nc2ccc(N3CCN(C(=O)c4ccco4)CC3)cc2)cc1	-56.1
Cc1cccc(NC(=O)Nc2cc(C)on2)c1	9.14
C/C(=C\C(=O)c1cccnc1)Nc1ccc(C)c(C)c1	-20
O=S(=O)(Nc1ccccn1)c1ccc(Cl)c2ccccc12	19.5
CCCNC(=O)OCc1cccnc1Sc1ccc(C)cc1	-30
Cc1ccccc1OCC(O)Cn1c(=N)n(Cc2ccccc2)c2ccccc21.Cl (centres unmarked)	-73
CCCn1c2ccccc2c2cnn(CC(=O)NCCN(C)C)c(=O)c21	-60.1
Cc1ccc(S(=O)(=O)NCCC(=O)Nc2cc(F)ccc2C)cc1C	2.51
C/C(=N\O)c1c(O)cc(-c2ccccc2)n(-c2ccccc2)c1=O	8.56
CCN(/C(N)=N/c1nc(C)cc(C)n1)c1ccccc1	-6.01
O=C(c1ccccc1)N(Cc1ccc(F)cc1)Cc1nc2ccccc2c(=O)[nH]1	-35
O=C(Nc1ccccc1)c1cc(S(=O)(=O)N2CCCCC2)ccc1N1CCOCC1	1.08

SMILES	hERG current change (%, negative = inhibition) at 10uM [%]
COc1cc2ncnc(NCc3cccc(Cl)c3)c2cc1OC	-63.9
CC(C)[C@H](NC(=O)c1ccco1)C(=O)N(C)Cc1c(F)cccc1Cl	-32.3
COC(=O)C1Cc2c([nH]c3ccccc23)C2(CCN(Cc3ccccc3)CC2)N1 (centres unmarked)	-68.2
CCCCCCN=C(CC)c1c(O)n(CCCC)c(=O)[nH]c1=O	-55.4
Fc1ccc(CN2CCSCC2)cc1Br	-11.1
O=C(NCCCN1CCCCCC1)c1ccc(N2CCCC2=O)cc1	16.4
CCc1ccc2c(CC(=O)Nc3cccc(S(=O)(=O)N4CCOCC4)c3)coc2c1	-0.796
COc1ccccc1N(CC(O)COc1c(C)cc(C)cc1C)S(=O)(=O)c1ccccc1 (centres unmarked)	-0.161
CCc1nn(C(C)C(=O)N2CC(C)CC(C)C2)c(=O)c2cc3occc3n12 (centres unmarked)	-7.58
Cc1c(C)c2ccc(OS(C)(=O)=O)cc2oc1=O	-58.4
COCCN(C(=O)CSc1nc2ccc(Cl)cc2[nH]1)c1c(N)n(Cc2ccccc2)c(=O)[nH]c1=O	-7.02
Cc1cccn2c(=O)nc(SCC(=O)NCc3ccco3)nc12	1.37
O=C(Nc1cc2c(oc1=O)CCCC2=O)c1cccc(Cl)c1	4.61
CC(C)c1nc2cc(Cl)ccc2n(Cc2ccccc2)c1=O	24.6
COc1ccc2[nH]c3c(c2c1)CCN1C(=O)N([C@@H](C)C(=O)NC2CCN(Cc4ccccc4)CC2)C(=O)[C@]31C	-48.8
CCC(=O)Nc1ccc2c(c1)nc(CN1CCN(C(C)=O)CC1)n2C	-0.94
O=C(CCNC(=O)c1ccc(Br)cc1)Nc1cccc(S(=O)(=O)N2CCCCC2)c1	-36.1
Cc1ccc(CN2CCN(Cc3ccc4ncccc4c3)CC2CCO)cc1 (centres unmarked)	-58.9
Cc1ccc(NC(=O)Cn2cnc3cc([N+](=O)[O-])ccc3c2=O)cc1	0.77
COC(=O)c1ccc(Cn2nnc3c(=O)[nH]c(C4CCN(S(=O)(=O)c5ccc(F)cc5)CC4)nc32)cc1	-70.3
CC(C)(C)c1ccc(OCCCNCc2ccccc2)cc1.O=C(O)C(=O)O	-19.5
Cc1ccc(CNC(=O)c2ccccc2NC(=O)CN2CC(C)OC(C)C2)cc1 (centres unmarked)	-13.2
CC1CCCN(C(=O)NC(=O)c2ccc(Cl)cc2)C1 (centres unmarked)	3.85

SMILES	hERG current change (%, negative = inhibition) at 10uM [%]
COC(=O)[C@@H](NC(=O)NC1CCCc2ccccc21)C(C)C (some centres unmarked)	9.47
CCc1cc(C(=O)c2ccc(OC)cc2)c(N)s1	-12.7
Cc1ccc(C)c(N2CCN(CCCNC(=O)CCn3c(=O)c4cccn4c4cccnc43)CC2)c1	-70
CCn1cc(C(=O)O)c(=O)c2cc(F)c(N3CCN(C(=S)NC(=O)c4cccc(F)c4)CC3)cc21	5.44
Cc1ccc(N(C)S(=O)(=O)c2ccc3[nH]cc(C(=O)NCCCN4CCOCC4)c(=O)c3c2)cc1C	-16.5
COc1cccc(OC)c1OCCCNC1CCCC1.O=C(O)C(=O)O	-7.84
CNc1cncc(C(=O)O)c1	7.43
C=CCNC(=O)c1ccc(N(Cc2ccc(Cl)cc2)S(C)(=O)=O)cc1	-33.5
Nc1ccc(-c2nnc(-c3ccc(-c4ccccc4)cc3)o2)cc1	4.31
COc1ccc(C(=O)CCN2CCN(c3ccccc3F)CC2)cc1.Cl	-71.5
CCOc1ccc(N2CC(C(=O)NCCc3ccc(S(N)(=O)=O)cc3)CC2=O)cc1 (centres unmarked)	12.1
O=C1C=CC(=O)N1c1ccc(I)cc1Cl	18.9
CCN(CC(=O)Nc1ccc2c(c1)OCCO2)C(=O)CSCC(=O)Nc1ccc(C)cc1	-31.1
COc1ccc(C(=O)NCc2ccc3c(c2)OCO3)cc1S(=O)(=O)N(C)Cc1ccccc1	-12.3
CC(=NCCCn1ccnc1)c1c(O)n(-c2ccccc2)c(=O)[nH]c1=O	5.91
O=C(NCC1CCCO1)c1ccc(COc2ccc(Cl)cc2)cc1 (centres unmarked)	-11.9
CC(C)Cc1nc(N2CCN(C(=O)c3ccccc3)CC2)c(C#N)c2c1CCC2	-24.1
CSc1nc(C)cc(Oc2ccc(OCCOc3ccccc3)nn2)n1	-23.2
CN1CCN(/N=C/c2nc(-c3ccccc3Cl)n3ccccc23)CC1	-34.1
CCCCN(C)Cc1c(C)[nH]c2c(Cl)cccc2c1=O	-38.7
OCCCc1nc2n(n1)C(c1ccccc1)C=C(c1ccccc1)N2 (centres unmarked)	-17.3
O=C(CSC1=NNC(c2ccccn2)S1)Nc1cccc(Cl)c1 (centres unmarked)	12.6
COc1ccccc1CC(=O)Nc1cccc(F)c1	12.2

SMILES	hERG current change (%, negative = inhibition) at 10uM [%]
O=[N+]([O-])c1ccc(Cc2ccccn2)c([N+](=O)[O-])c1	-50.2
CCC(Cc1ccccc1)NC(=O)CN(C)S(=O)(=O)c1ccc2c(c1)c(=O)n(C)c(=O)n2C (centres unmarked)	-23.5
NC(=O)C1(N2CCCCC2)CCN(C(=O)CSc2nc3ccccc3o2)CC1	-4.85
CCCN1C(=O)COc2ccc(C(=O)c3ccccc3C(=O)O)cc21	17.7
Cc1cc2cc(C#N)c(SCC(=O)Nc3nonc3C)nc2cc1C	-0.0959
C/C=C/c1ccc(OCCCCNCc2ccco2)c(OC)c1.O=C(O)C(=O)O	-72.9
COc1ccc(C(CC(=O)N2CCCCC2)c2c(OC)cc(OC)c3c(-c4ccccc4)cc(=O)oc23)cc1 (centres unmarked)	0.849
CCSc1ccc2nnc(-c3cccc(F)c3)n2n1	-33.6
COCCn1c(C)cc(C(=O)Cn2nc(C(=O)O)c3ccccc3c2=O)c1C	-3.4
COc1ccccc1NC(=O)Cn1cncc1-c1ccc([N+](=O)[O-])cc1	2.57
COc1cccc(CNCCc2ccc3c(c2)OCO3)c1OC.O=C(O)C(=O)O	-15.5
C=CCn1c(O)c(C(C)=NC2CC2)c(=O)[nH]c1=O	9.27
CCCCNC(=O)CC1N=C2c3ccccc3N=C(SCC(=O)Nc3cccc(OC)c3)N2C1=O (centres unmarked)	-10.6
COc1ccc(CNC(=O)c2ccc(CS(=O)Cc3ccc(Cl)cc3)o2)cc1 (centres unmarked)	-84.6
COc1ccc(Nc2nnc(SCc3cc(=O)n4ccsc4n3)s2)cc1	-68.9
C/C=C/c1ccc(OCCOCCNCc2ccccc2)c(OC)c1.O=C(O)C(=O)O	-37
CN(C)S(=O)(=O)c1cccc(C(=O)NCC2(N3CCOCC3)CCCCC2)c1	-13.4
Cc1ccc(NC(=O)C2(N3CCC3=O)CCCCC2)cc1	6.92
Cc1c(Nc2nc3ccccc3nc2NS(=O)(=O)c2cccs2)c(=O)n(-c2ccccc2)n1C	1.13
O=Cc1ccc(OCCCOc2cccc3cccnc23)cc1	-54.3
